Test results from PubChem BioAssay (NCI).
About 83,000 compounds went through this panel and 20% of them were active in at least one assay; those are over-represented in the sample as a whole.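 Treatment: one concentration, 48 hours, 96-well format. Scoring: percent growth, with anything below 10 considered active.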 Values without a mark were called inactive. Calls of active or inactive are those of the source.

Columns and labels:
Assay in all cases: NCI-60 one-dose screen, 48 h (100 = growth as untreated, 0 = no growth, -100 = all killed)
Details in all cases: 10 µM unless noted
NCI-H23 lung = tested on: NCI-H23 lung
NCI-H322M lung = tested on: NCI-H322M lung
HOP-62 NSCLC = tested on: HOP-62 NSCLC
NCI-H460 lung = tested on: NCI-H460 lung
HOP-92 NSCLC = tested on: HOP-92 NSCLC
A549/ATCC NSCLC = tested on: A549/ATCC NSCLC
786-0 renal = tested on: 786-0 renal
COLO 205 colon = tested on: COLO 205 colon
NCI-H522 lung = tested on: NCI-H522 lung

CN1CCN(c2ccc3c(c2)nc(NNC(=O)c2cnccn2)c2cccn23)CC1
growth (NCI-H23 lung): 34.1% | growth (NCI-H322M lung): 21.5% | growth (HOP-62 NSCLC): 25.1% | growth (NCI-H460 lung): 9.73% (active) | growth (HOP-92 NSCLC): 65.5% | growth (A549/ATCC NSCLC): 21.9% | growth (786-0 renal): 17.6% | growth (COLO 205 colon): 3.54% (active)

CCOC(=O)c1c2c(n3c1NCC3)-c1ccccc1C2=O
growth (NCI-H23 lung): 99% | growth (NCI-H322M lung): 105% | growth (NCI-H460 lung): 107% | growth (HOP-92 NSCLC): 84% | growth (NCI-H522 lung): 36.2% | growth (A549/ATCC NSCLC): 101% | growth (786-0 renal): 94.3% | growth (COLO 205 colon): 110%

O=[N+]([O-])/C(=C\c1ccco1)c1ccccc1Cl
growth (NCI-H23 lung): 92.3% | growth (NCI-H322M lung): 80.2% | growth (HOP-62 NSCLC): 76.2% | growth (NCI-H460 lung): 68.1% | growth (HOP-92 NSCLC): 33.2% | growth (NCI-H522 lung): 23.2% | growth (A549/ATCC NSCLC): 62.3% | growth (786-0 renal): 9.35% (active) | growth (COLO 205 colon): 82.8%

COc1ccc(C2=CN3CC=CCC3CC2=O)cc1 (centres undefined)
growth (NCI-H23 lung): 106% | growth (NCI-H322M lung): 113% | growth (HOP-62 NSCLC): 87.8% | growth (NCI-H460 lung): 108% | growth (HOP-92 NSCLC): 92.1% | growth (NCI-H522 lung): 66.9% | growth (A549/ATCC NSCLC): 75% | growth (786-0 renal): 101% | growth (COLO 205 colon): 113%

CCOC(=O)Nc1nc2ccc(SCC(C)C)cc2s1
growth (NCI-H23 lung): 40.9% | growth (NCI-H322M lung): 36.7% | growth (HOP-62 NSCLC): 22.6% | growth (NCI-H460 lung): 19.3% | growth (HOP-92 NSCLC): 33.6% | growth (NCI-H522 lung): 4.9% (active) | growth (A549/ATCC NSCLC): 28.5% | growth (786-0 renal): 27.8% | growth (COLO 205 colon): -14.9% (active)

CC(C)c1ccc(-n2c(=S)[nH]c3sc4c(c3c2=O)CCC(=O)C4)cc1
growth (NCI-H23 lung): 36.2% | growth (NCI-H322M lung): 78% | growth (HOP-62 NSCLC): 33.9% | growth (NCI-H460 lung): 30.3% | growth (HOP-92 NSCLC): -6.71% (active) | growth (NCI-H522 lung): 6.26% (active) | growth (A549/ATCC NSCLC): 71.1% | growth (786-0 renal): 102% | growth (COLO 205 colon): 92.7%

C=CCN=C(N)SCCCCCCSC(N)=NCC=C
growth (NCI-H23 lung): 105% | growth (NCI-H322M lung): 103% | growth (HOP-62 NSCLC): 75.1% | growth (NCI-H460 lung): 102% | growth (HOP-92 NSCLC): 63.3% | growth (NCI-H522 lung): 64.4% | growth (A549/ATCC NSCLC): 86.8% | growth (786-0 renal): 92.2% | growth (COLO 205 colon): 86.4%

O=C(O)c1cn(C2CC2)c2cc(N3CCN(C(=O)N/N=C/c4ccccc4)CC3)c(F)cc2c1=O
growth (NCI-H23 lung): 97.1% | growth (NCI-H322M lung): 100% | growth (HOP-62 NSCLC): 107% | growth (NCI-H460 lung): 109% | growth (HOP-92 NSCLC): 89% | growth (A549/ATCC NSCLC): 106% | growth (786-0 renal): 93.6% | growth (COLO 205 colon): 114%

COc1ccc(-c2ccc(=O)oc2C#Cc2cc(OC)c(OC)c(OC)c2)cc1O
growth (NCI-H23 lung): 44.2% | growth (NCI-H322M lung): 31.5% | growth (HOP-62 NSCLC): -28.1% (active) | growth (NCI-H460 lung): -4.6% (active) | growth (HOP-92 NSCLC): 51.4% | growth (NCI-H522 lung): 4.45% (active) | growth (A549/ATCC NSCLC): 28.7% | growth (786-0 renal): 11.8% | growth (COLO 205 colon): 47.2%

NC(=S)N/N=C/c1cn(-c2ccccc2)nc1-c1cc2ccccc2oc1=O
growth (NCI-H23 lung): 78.2% | growth (NCI-H322M lung): 89.2% | growth (HOP-62 NSCLC): 72.3% | growth (NCI-H460 lung): 21% | growth (HOP-92 NSCLC): 79.7% | growth (NCI-H522 lung): 36.5% | growth (A549/ATCC NSCLC): 46.4% | growth (786-0 renal): 62.4% | growth (COLO 205 colon): 46.4%

O=C1Nc2ccccc2C2c3cccn3-c3ccccc3N12 (centres undefined)
growth (NCI-H23 lung): 81% | growth (NCI-H322M lung): 83% | growth (HOP-62 NSCLC): 58.2% | growth (NCI-H460 lung): 88.9% | growth (HOP-92 NSCLC): 57.8% | growth (NCI-H522 lung): 8.49% (active) | growth (A549/ATCC NSCLC): 61.7% | growth (786-0 renal): 87.8% | growth (COLO 205 colon): 60.5%

CC(C)=CC(=O)N[C@@H]1CC2CCC3C(CC[C@@]4(C)C3CC[C@@H]4C(C)N(C)C)[C@@]2(C)C[C@@H]1O (some centres undefined)
growth (NCI-H23 lung): 43.8% | growth (NCI-H322M lung): 104% | growth (HOP-62 NSCLC): 56.4% | growth (NCI-H460 lung): 32.1% | growth (HOP-92 NSCLC): 40.6% | growth (NCI-H522 lung): 83% | growth (A549/ATCC NSCLC): 74.5% | growth (786-0 renal): 58.5% | growth (COLO 205 colon): 14.8%

CC/C=C1/C(=O)C=C[C@@H]1C/C=C\CCCC(=O)OC
growth (NCI-H23 lung): 74.8% | growth (NCI-H322M lung): 108% | growth (HOP-62 NSCLC): 90.5% | growth (NCI-H460 lung): 97.9% | growth (HOP-92 NSCLC): 91.3% | growth (NCI-H522 lung): -38.3% (active) | growth (A549/ATCC NSCLC): 90.2% | growth (786-0 renal): 82.5% | growth (COLO 205 colon): 97.3%

Cn1c(=O)c2c(c3ccccc31)OC(N)=C(C#N)C21C(=O)c2ccccc2C1=O
growth (NCI-H23 lung): 87.5% | growth (NCI-H322M lung): 91.5% | growth (HOP-62 NSCLC): 80.3% | growth (NCI-H460 lung): 85% | growth (HOP-92 NSCLC): 92.8% | growth (NCI-H522 lung): 95.9% | growth (A549/ATCC NSCLC): 95.7% | growth (786-0 renal): 95.1% | growth (COLO 205 colon): 102%

O=C(Nc1cccc(NC(=O)C2CCCCC2)c1)c1ccccn1
growth (NCI-H23 lung): 88.3% | growth (NCI-H322M lung): 89.2% | growth (HOP-62 NSCLC): 100% | growth (NCI-H460 lung): 114% | growth (HOP-92 NSCLC): 112% | growth (NCI-H522 lung): 89.9% | growth (A549/ATCC NSCLC): 102% | growth (786-0 renal): 95% | growth (COLO 205 colon): 117%

CCCCCCCC/C=C\CCCCCCCCOc1ccccc1CC(=O)NCC[N+]1(C)CCCCC1
growth (NCI-H23 lung): 58.9% | growth (NCI-H322M lung): 96.5% | growth (HOP-62 NSCLC): 75.9% | growth (NCI-H460 lung): 50.4% | growth (HOP-92 NSCLC): 48.1% | growth (NCI-H522 lung): 38% | growth (A549/ATCC NSCLC): 66.3% | growth (786-0 renal): 96.8% | growth (COLO 205 colon): 23%

COc1cc2c(c(OC)c1OC)C(=O)CC(c1cccc(NC(=O)c3ccccc3Br)c1)O2 (centres undefined)
growth (NCI-H23 lung): 98.4% | growth (NCI-H322M lung): 96% | growth (HOP-62 NSCLC): 97.4% | growth (NCI-H460 lung): 90.4% | growth (HOP-92 NSCLC): 65.2% | growth (NCI-H522 lung): 66.7% | growth (A549/ATCC NSCLC): 88.1% | growth (786-0 renal): 103% | growth (COLO 205 colon): 116%

Cc1c2ccccc2nc2c1ccc1cccnc12
growth (NCI-H23 lung): 74.5% | growth (NCI-H322M lung): 101% | growth (HOP-62 NSCLC): 105% | growth (NCI-H460 lung): 73.8% | growth (HOP-92 NSCLC): 106% | growth (NCI-H522 lung): 63.5% | growth (A549/ATCC NSCLC): 59.8% | growth (786-0 renal): 95.8% | growth (COLO 205 colon): 50.8%
